A short description of test [1]: yeast TOR pathway RPL19A-GFP modulators, primary screen, cell-based, S. cerevisiae, multiplex flow cytometry (AID 1862; in the data active = percent of DMSO control GFP below about 86%;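 note: lower values mimic rapamycin by blocking the RPL19A rise seen in DMSO cells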). The settings on record: S. cerevisiae RPL19A-GFP strain, flow cytometry fluorescence, 3 h; at 10 µM; stronger effect = lower value.
Test [2] can be described thus: modulators of MEP2-GFP levels in yeast, primary screen, S. cerevisiae, multiplex flow cytometry (AID 1867;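 active = GFP response, as percent of the DMSO control, above the screen-wide mean plus 3 SD, about 139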;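 note: median GFP channel fluorescence of barcode-gated MEP2-GFP cells measured by flow cytometry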). The settings on record: S. cerevisiae MEP2-GFP strain, 3 h, at 10 µM, stronger effect = higher value, 100% means same as DMSO wells. For orientation: Flow cytometry measures light scatter and fluorescence of single cells or particles in a stream.
The nature of test [3]: modulators of CIT2-GFP expression in yeast, primary screen, S. cerevisiae, GFP fusion, multiplex flow cytometry (AID 1870;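 active = percent response above a set limit, the screen-wide mean plus 3 SD, cut at about 130% in these data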;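 note: barcoded CIT2-GFP strain pooled with four other GFP strains with rapamycin as positive control; median GFP fluorescence per well over plate mean of DMSO wells so 100% = DMSO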). The settings on record: 3 h, at 10 µM, stronger effect = higher value.
Test [4] can be described thus: modulators of LAP4-GFP expression in yeast, primary screen, S. cerevisiae, multiplex flow cytometry (AID 1873;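 active = GFP signal, as percent of the solvent control, above the screen mean plus 3 SD, about 149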). The conditions noted are these: 3 h, at 10 µM, stronger effect = higher value.
Test [5] is described as follows: modulators of AGP1-GFP expression in yeast TOR pathway, primary screen, cell-based, multiplex flow cytometry, S. cerevisiae (AID 1887;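 active = GFP signal above the screen-wide mean plus 3 SD, that is over about 124.5% of the solvent control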;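 note: AGP1-GFP fusion strain of S. cerevisiae within a five-strain barcoded multiplex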). The conditions noted are these: 3 h, at 10 µM, stronger effect = higher value.
A short description of test [6]: inhibitors of CD8+ T cell-vesicle binding, pilot screen, LFA-1/ICAM-1 modulator project, MLPCN validation set, flow cytometry (AID 2523;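 active = response below a set limit, under 55% cells CD8-positive and vesicle-bound, and CD8 cells' 90th-percentile brightness under 279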;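 for vesicle binding response: mean PE anti-B7-1 fluorescence of CD8+ cells relative to row control; 100% = QL9-loaded vesicles with DMSO vehicle in the same plate row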). The settings on record: 2C mouse CD8+ T cells, at 7 µM, stronger effect = lower value; double positive events: measured here: CD8+/vesicle+ event percentage.
For test [7], the target named is Integrin beta-1 (Homo sapiens) + Integrin alpha-4 (Homo sapiens) (UniProt P13612+P05556). Description: inhibition of HUTS-21 binding to VLA-4, pilot screen, VLA-4 allosteric modulator project, U937 cells, HUTS-21 mAb, flow cytometry, validation set (AID 2674;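 active = inhibition above 50%, about 3 SD of the validation set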;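 note: antibody binding induced by the VLA-4 ligand LDV present at three times its Kd; 0% = LDV ligand with antibody and no compound and 100% = antibody without LDV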). The settings on record: HUTS-21 LIBS mAb binding, at 6.7 µM, stronger effect = higher value, binding induced by LDV ligand.

Test [8] is described as follows: superoxide lowering in aged yeast cells, pilot screen, validation compound set (AID 2706;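 active = superoxide response below 65% of plate, a cut near 3 SD across the whole screen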;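 note: yeast exposed to compound for one week at 30 degrees C before staining; 100% = mean of all compound wells on the same plate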). The conditions noted are these: S. cerevisiae aging, superoxide DHE fluorescence; at 10 µM; stronger effect = lower value.
For test [9], the target named is Beta-adrenergic receptor kinase 1 (Homo sapiens) (UniProt P25098). Description: GRK2 binders displacing RNA aptamer, biochemical, validation, human GRK2, bead flow cytometry (AID 488806). The conditions noted are these: bead-bound GRK2, FAM-aptamer displacement, at 10 µM, stronger effect = higher value.
The target in test [10] is Beta-2 adrenergic receptor (Homo sapiens) (UniProt P07550). Kind of test: beta2AR agonists driving receptor internalization, pilot screen, cell-based, FAP fluorogen, flow cytometry, validation set (AID 504459;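 active = percent response above 42, roughly 3 SD of non-fluorescent test compounds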;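 note: agonist-driven loss of surface beta2AR via internalization measured by FAP dye flow cytometry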). The settings on record: Am2.2-beta2AR cells, FAP surface receptor flow cytometry; at 10 µM; stronger effect = higher value.
Test [11] addresses AP-2 complex subunit beta (Homo sapiens) (UniProt P63010). Kind of test: inhibitors of arrestin peptide binding to AP2, pilot screen, biochemical, validation set, GST-AP2 beads, flow cytometry (AID 504541;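 active = inhibition above 54%, about 3 SD of non-fluorescent compounds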;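 note: AP2 carries R879A mutation and is captured from E. coli lysate; bead-bound FITC arrestin peptide fluorescence measuring arrestin peptide binding to AP2; 0% = DMSO wells and 100% = excess unlabeled arrestin peptide control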). The conditions noted are these: FITC arrestin peptide, at 10 µM, stronger effect = higher value, AP2 beta2 appendage fragment, R879A mutant.
Test [12] can be described thus: yeast V-ATPase proton transport modulators, S. cerevisiae, pHLuorin, HTS validation (AID 504600; in the data active = response above about 15%;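 note: plate controls were DMSO for no effect and reference compound for full effect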). The conditions noted are these: S. cerevisiae pHLuorin cytosolic pH, at 10 µM, stronger effect = higher value.
In test [13] the test system is anti-desmoglein-3 scFv antibody binding to human DSG3. Description: inhibitors of anti-DSG3 scFv binding to DSG3, pilot screen, biochemical, validation compound set, bead-based, flow cytometry (AID 588368;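 active = binding below the plate cutoff, the plate median minus 3 SD, with a reading above zero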;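 note: signal is the median channel fluorescence of bead-bound GFP antibody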). The settings on record: Protein G beads, DSG3-Fc, scFv-GFP binding, at 10 µM, stronger effect = lower value.
A short description of test [14]: inhibitors of fungal efflux pumps CDR1, CDR2, MDR1, pilot screen, validation compound set, multiplex, phenotypic (AID 588506;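 active = efflux inhibition above 0.42, the validation set average plus 4 SD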;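 note: Nile Red retained in cells so higher fluorescence means more efflux inhibition; 0 = negative control wells and 1 = enniatin B 25 µM full block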). The settings on record: S. cerevisiae pump-expressing triplex, Nile Red efflux flow cytometry; at 10 µM; stronger effect = higher value; the pumps come from Candida albicans.
For test [15], the target named is ATP-binding cassette sub-family B member 6 (Homo sapiens) (UniProt Q9NP58). Kind of test: ABCB6 transporter inhibitors, pilot screen, K562-ABCB6 cells, flow cytometry, validation set (AID 588550;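 active = inhibition above the screen-wide mean plus 3 SD, about 51%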;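 note: 0% = DMSO wells and 100% = benzethonium chloride 70 µM positive control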). The settings on record: K562-ABCB6 porphyrin accumulation, 1 h, at 10 µM, stronger effect = higher value.
The nature of test [16]: promoters of myeloid differentiation in arrested cells, primary screen, cell-based, GFP/MAC1 double positive, flow cytometry, validation set (AID 588685;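 active = differentiation response of at least 50%, scaled between solvent and reference control, from cells with both markers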;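 note: compound exposure lasts four days before antibody staining and flow analysis; 0% = DMSO wells and 100% = 5 µM fulvestrant positive control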). The conditions noted are these: ER-HoxA9 marrow cells, stronger effect = higher value, normalized: vehicle 0, fulvestrant 100.

Records with an inconclusive call do not appear. Calls of active or inactive are those of the source.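 Rule for the calls, unless noted: active = aptamer binding inhibition above 30%, about 3 SD of noise from non-fluorescent compounds; inactive = inhibition at or below 30%.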

Chain of AP-2 complex subunit beta (Homo sapiens) (P63010 whole entry, looked up, the tested form may be a part, one chain of several): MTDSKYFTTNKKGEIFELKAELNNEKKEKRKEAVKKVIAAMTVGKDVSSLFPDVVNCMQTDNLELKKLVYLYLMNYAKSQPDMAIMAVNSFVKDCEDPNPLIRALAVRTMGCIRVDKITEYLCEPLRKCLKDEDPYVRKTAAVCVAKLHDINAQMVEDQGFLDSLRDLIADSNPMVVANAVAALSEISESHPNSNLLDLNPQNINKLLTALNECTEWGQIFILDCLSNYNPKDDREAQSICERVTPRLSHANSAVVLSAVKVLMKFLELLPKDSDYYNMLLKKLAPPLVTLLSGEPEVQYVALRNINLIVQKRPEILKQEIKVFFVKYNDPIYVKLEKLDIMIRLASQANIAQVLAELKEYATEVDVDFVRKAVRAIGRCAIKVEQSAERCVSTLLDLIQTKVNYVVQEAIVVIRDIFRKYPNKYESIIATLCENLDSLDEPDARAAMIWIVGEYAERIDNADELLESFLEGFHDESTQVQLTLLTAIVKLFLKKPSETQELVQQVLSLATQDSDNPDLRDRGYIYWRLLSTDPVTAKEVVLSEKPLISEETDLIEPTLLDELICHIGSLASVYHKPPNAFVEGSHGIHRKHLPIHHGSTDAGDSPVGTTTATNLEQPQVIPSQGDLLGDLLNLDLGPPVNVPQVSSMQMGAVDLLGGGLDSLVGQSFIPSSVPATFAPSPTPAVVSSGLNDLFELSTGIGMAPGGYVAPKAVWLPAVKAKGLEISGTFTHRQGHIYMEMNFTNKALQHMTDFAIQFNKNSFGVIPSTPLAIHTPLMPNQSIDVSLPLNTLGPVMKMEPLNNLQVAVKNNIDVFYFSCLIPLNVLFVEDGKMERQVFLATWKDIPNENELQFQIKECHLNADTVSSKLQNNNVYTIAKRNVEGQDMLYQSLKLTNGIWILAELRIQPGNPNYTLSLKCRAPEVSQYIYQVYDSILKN
Chain of Beta-adrenergic receptor kinase 1 (Homo sapiens) (P25098 whole entry, looked up): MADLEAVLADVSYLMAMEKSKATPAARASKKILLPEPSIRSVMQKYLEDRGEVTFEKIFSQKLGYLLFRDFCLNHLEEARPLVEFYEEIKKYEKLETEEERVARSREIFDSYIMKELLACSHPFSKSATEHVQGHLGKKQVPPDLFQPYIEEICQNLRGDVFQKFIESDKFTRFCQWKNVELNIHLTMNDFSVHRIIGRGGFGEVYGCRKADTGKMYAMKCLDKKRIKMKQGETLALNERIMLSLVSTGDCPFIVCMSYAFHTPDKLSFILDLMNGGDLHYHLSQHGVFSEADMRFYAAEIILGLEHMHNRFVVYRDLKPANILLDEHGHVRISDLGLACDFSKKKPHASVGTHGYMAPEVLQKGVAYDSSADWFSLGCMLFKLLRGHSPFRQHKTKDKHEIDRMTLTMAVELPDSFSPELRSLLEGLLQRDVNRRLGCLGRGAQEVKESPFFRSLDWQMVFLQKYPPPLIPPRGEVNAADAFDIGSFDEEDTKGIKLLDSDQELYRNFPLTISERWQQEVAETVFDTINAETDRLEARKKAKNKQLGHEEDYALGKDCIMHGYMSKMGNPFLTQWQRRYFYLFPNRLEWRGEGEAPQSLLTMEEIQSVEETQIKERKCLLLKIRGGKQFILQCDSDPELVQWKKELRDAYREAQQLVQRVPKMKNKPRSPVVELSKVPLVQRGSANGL
Chain of ATP-binding cassette sub-family B member 6 (Homo sapiens) (Q9NP58 whole entry, looked up): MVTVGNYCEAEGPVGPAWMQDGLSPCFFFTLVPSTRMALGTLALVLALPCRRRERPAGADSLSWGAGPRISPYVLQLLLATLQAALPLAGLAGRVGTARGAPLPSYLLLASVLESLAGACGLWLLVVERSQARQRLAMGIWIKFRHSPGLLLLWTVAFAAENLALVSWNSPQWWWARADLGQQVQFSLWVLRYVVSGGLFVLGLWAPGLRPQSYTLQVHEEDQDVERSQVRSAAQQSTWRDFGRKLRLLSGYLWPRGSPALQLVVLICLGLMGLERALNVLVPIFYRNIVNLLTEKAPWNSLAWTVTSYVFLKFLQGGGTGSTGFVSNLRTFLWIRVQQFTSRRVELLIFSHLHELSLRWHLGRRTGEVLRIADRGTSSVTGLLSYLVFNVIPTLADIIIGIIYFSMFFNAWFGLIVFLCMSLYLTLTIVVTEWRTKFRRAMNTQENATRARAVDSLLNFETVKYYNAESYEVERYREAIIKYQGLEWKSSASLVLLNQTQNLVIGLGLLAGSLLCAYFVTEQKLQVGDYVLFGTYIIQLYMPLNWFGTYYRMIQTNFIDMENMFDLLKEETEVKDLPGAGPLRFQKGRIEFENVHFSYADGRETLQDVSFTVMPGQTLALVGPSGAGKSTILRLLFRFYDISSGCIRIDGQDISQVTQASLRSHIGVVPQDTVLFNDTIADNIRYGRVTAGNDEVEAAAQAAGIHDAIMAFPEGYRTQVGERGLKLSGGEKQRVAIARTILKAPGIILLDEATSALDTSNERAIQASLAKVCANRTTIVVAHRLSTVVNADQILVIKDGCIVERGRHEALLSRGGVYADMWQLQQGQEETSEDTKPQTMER
Chain of Integrin beta-1 (Homo sapiens) + Integrin alpha-4 (Homo sapiens) (P05556 whole entry, looked up): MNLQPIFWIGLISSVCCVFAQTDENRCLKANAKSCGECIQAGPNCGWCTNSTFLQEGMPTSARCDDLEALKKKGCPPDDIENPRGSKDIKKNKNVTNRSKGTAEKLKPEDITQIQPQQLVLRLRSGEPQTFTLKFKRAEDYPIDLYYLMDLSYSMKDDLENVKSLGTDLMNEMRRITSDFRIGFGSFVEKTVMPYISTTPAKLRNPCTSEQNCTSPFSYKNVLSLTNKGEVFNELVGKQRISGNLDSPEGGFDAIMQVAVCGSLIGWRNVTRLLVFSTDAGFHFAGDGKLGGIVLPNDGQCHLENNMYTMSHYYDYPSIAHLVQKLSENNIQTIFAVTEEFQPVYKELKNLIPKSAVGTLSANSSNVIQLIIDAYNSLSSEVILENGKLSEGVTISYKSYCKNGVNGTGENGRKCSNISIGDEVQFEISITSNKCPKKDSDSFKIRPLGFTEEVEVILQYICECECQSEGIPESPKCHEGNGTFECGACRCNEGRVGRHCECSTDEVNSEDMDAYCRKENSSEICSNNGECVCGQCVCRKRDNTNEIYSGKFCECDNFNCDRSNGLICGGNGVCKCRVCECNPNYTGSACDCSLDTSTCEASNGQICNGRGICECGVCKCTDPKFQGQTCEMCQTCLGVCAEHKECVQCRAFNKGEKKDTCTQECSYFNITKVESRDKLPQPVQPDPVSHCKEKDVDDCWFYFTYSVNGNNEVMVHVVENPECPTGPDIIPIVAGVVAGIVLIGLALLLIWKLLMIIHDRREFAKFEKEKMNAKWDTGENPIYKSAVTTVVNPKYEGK
Chain of Integrin beta-1 (Homo sapiens) + Integrin alpha-4 (Homo sapiens) (P13612 whole entry, looked up): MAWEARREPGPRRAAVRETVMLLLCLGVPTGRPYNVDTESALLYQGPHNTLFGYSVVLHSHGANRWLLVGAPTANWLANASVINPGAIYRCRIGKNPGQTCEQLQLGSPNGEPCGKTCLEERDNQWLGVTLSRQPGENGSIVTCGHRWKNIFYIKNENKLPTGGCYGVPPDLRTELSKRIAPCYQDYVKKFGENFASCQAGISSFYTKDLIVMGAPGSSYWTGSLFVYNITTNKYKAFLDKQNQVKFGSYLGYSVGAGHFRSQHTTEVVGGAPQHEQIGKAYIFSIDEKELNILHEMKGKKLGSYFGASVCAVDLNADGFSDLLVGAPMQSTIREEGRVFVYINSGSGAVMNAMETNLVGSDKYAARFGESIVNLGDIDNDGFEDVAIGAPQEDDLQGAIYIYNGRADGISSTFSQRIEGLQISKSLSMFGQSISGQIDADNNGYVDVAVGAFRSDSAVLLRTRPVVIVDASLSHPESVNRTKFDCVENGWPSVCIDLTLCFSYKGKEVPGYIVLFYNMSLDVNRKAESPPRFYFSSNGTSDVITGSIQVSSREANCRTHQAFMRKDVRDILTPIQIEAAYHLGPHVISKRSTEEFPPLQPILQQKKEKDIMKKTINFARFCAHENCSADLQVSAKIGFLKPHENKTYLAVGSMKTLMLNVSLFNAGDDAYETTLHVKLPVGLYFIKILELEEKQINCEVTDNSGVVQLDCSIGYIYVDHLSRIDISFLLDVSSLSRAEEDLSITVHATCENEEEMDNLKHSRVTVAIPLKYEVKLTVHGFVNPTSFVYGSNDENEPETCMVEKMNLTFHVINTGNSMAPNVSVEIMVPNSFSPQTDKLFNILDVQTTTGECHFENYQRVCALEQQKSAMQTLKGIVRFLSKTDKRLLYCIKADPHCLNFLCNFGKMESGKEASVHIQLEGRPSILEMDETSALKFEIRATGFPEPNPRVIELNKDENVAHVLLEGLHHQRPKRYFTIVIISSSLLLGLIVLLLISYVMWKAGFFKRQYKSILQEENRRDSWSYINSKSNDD
Chain of Beta-2 adrenergic receptor (Homo sapiens) (P07550 whole entry, looked up): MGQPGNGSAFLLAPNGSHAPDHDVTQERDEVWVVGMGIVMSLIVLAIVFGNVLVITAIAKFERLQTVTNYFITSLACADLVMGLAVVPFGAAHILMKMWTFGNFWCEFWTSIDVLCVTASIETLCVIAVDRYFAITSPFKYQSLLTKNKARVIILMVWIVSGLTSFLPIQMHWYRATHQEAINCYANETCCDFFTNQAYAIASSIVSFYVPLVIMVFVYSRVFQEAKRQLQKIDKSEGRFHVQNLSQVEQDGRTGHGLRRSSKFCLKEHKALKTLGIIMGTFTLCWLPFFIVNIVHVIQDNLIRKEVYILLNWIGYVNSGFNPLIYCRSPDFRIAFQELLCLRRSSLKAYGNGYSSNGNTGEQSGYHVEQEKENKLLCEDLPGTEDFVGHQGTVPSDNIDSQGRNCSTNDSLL

As for `COc1ccc(Cc2noc(CN(C)CC3(N4CCOCC4)CCCCC3)n2)cc1OC`, the percent of DMSO control GFP in [1] is 94.3% (inactive). Besides, the GFP response vs DMSO in [2] was 99.7% (inactive); in test [4], 95.9% (inactive). For the same compound, in test [3], the percent response of DMSO control is 106% (inactive). The GFP response, % of DMSO in test [5] was 98.3% (inactive). Further, the double positive events in test [6] is 60.5%. Further, in [6], the vesicle binding response is 80.5% (inactive). For the same compound, the values for the inhibition in test [7], in test [11] and in [15] were 2.93% (inactive), -7.18% (inactive) and 36% (inactive), respectively. For the same compound, in [8], the superoxide response (% of plate) was 108% (inactive). Besides, in test [9], the aptamer binding inhibition was 2% (inactive). Further, the response in test [10] was 8.59% (inactive); in test [12], 2.83% (inactive). Further, in test [13], the binding (% of control) was 102% (inactive). The efflux inhibition (fraction of control) in [14] is 0.22 (inactive). For the same compound, the differentiation response in test [16] is -10.4% (inactive).
As for `COc1ccccc1/C=C/CN1CCN(Cc2ccc(F)cc2)C(CCO)C1` (centres undefined), the percent of DMSO control GFP in [1] was 101% (inactive). The GFP response vs DMSO was 98.8% (inactive) in [2] and 91.6% (inactive) in test [4]. The percent response of DMSO control in test [3] was 98.2% (inactive). Further, the GFP response, % of DMSO in test [5] was 98.5% (inactive). This compound gave a double positive events in [6] of 63.2%. Further, the vesicle binding response in test [6] was 171% (inactive). Moreover, the inhibition (commonly the relative decrease from the control value, in per cent) was -3.18% (inactive) in test [7], -20.3% (inactive) in [11] and 8% (inactive) in [15]. Moreover, in [8], the superoxide response (% of plate) is 92.6% (inactive). Also, the aptamer binding inhibition in [9] was 1% (inactive). Also, the response in [10] is 9.17% (inactive); in test [12], 0.79% (inactive). The binding (% of control) in test [13] was 107% (inactive). In test [14], the efflux inhibition (fraction of control) is -0.38 (inactive). Further, in [16], the differentiation response was -3.4% (inactive).
On to `CCOC(=O)C1C2C=CC3(CN(c4ccc(Cl)c(F)c4)C(=O)C13)O2` (centres undefined), for which the percent of DMSO control GFP in test [1] is 100% (inactive). Further, the GFP response vs DMSO in test [2] is 99.3% (inactive); in [4], 96.6% (inactive). Besides, the percent response of DMSO control in test [3] is 95.4% (inactive). The GFP response, % of DMSO in test [5] is 94.6% (inactive). For the same compound, the double positive events in test [6] turned out to be 58.3%. The vesicle binding response in test [6] is 171% (inactive). In addition, the inhibition in [7] was -9.79% (inactive); in [11], 36.1% (inactive); in test [15], 2% (inactive). Moreover, in [8], the superoxide response (% of plate) was 105% (inactive). In addition, in [9], the aptamer binding inhibition is 1% (inactive). The response in test [10] is 1.75% (inactive); in [12], -0.79% (inactive). In [13], the binding (% of control) is 100% (inactive). Further, the efflux inhibition (fraction of control) in test [14] was 0.33 (inactive). Besides, in test [16], the differentiation response is 12% (inactive).
Take `O=C(/C=C/c1ccc2c(c1)OCO2)NCc1ccc(F)cc1`: in test [1], the percent of DMSO control GFP is 101% (inactive). The GFP response vs DMSO in [2] was 106% (inactive); in test [4], 108% (inactive). In test [3], the percent response of DMSO control was 95.4% (inactive). Also, the GFP response, % of DMSO in [5] is 99.7% (inactive). The same compound returned a double positive events in test [6] of 60.1%. Besides, the vesicle binding response in test [6] was 130% (inactive). For the same compound, the inhibition was -3.57% (inactive) in [7], 55.2% (active) in test [11] and 2% (inactive) in [15]. In [8], the superoxide response (% of plate) was 108% (inactive). Moreover, the aptamer binding inhibition in test [9] was 2% (inactive). Besides, the response is -3.87% (inactive) in test [10] and -3% (inactive) in [12]. Further, the binding (% of control) in test [13] is 98.4% (inactive). The efflux inhibition (fraction of control) in test [14] is 0.08 (inactive). Further, the differentiation response in test [16] was 15.9% (inactive).
With `O=C(O)C(O)c1ccccc1` (centres undefined), the percent of DMSO control GFP in [1] was 101% (inactive). Besides, the GFP response vs DMSO in [2] was 95.6% (inactive); in test [4], 99.1% (inactive). Also, the percent response of DMSO control in [3] is 105% (inactive). Also, the GFP response, % of DMSO in test [5] is 102% (inactive). The compound also yielded a double positive events in [6] of 53.8%. Also, the vesicle binding response in test [6] was 90.5% (inactive). Moreover, the inhibition is -6.45% (inactive) in test [7], -5.56% (inactive) in test [11] and 12% (inactive) in test [15]. Also, the superoxide response (% of plate) in test [8] was 96.6% (inactive). Further, in test [9], the aptamer binding inhibition was 5% (inactive). For the same compound, the response is 3.86% (inactive) in test [10] and 1.56% (inactive) in test [12]. For the same compound, the binding (% of control) in test [13] was 104% (inactive). Further, the efflux inhibition (fraction of control) in test [14] is -0.12 (inactive). In addition, in [16], the differentiation response is -3.11% (inactive).
With `CC(=O)NC(Cc1c[nH]c2ccccc12)C(=O)N/N=C/c1ccccc1` (centres undefined), the percent of DMSO control GFP in [1] was 98.6% (inactive). Moreover, the GFP response vs DMSO in test [2] is 108% (inactive); in test [4] it was 99.1% (inactive). Also, the percent response of DMSO control in test [3] is 104% (inactive). Moreover, the GFP response, % of DMSO in test [5] was 98.6% (inactive). This compound returned a double positive events in test [6] of 62.8%. For the same compound, the vesicle binding response in test [6] was 200% (inactive). Also, the inhibition was -15.8% (inactive) in test [7], 60.7% (active) in [11] and -12% (inactive) in [15]. For the same compound, the superoxide response (% of plate) in test [8] was 98% (inactive). Moreover, the aptamer binding inhibition in test [9] was -3% (inactive). Moreover, the response in test [10] was -1.6% (inactive); in test [12], -13.1% (inactive). In addition, in [13], the binding (% of control) was 104% (inactive). In addition, the efflux inhibition (fraction of control) in test [14] was 0 (inactive). Moreover, in test [16], the differentiation response is -3.11% (inactive).
As for `CC[N+]1(CC)CC2=Cc3ccccc3CC2C1` (centres undefined), the percent of DMSO control GFP in [1] is 91.5% (inactive). In addition, the GFP response vs DMSO in [2] was 121% (inactive); in test [4], 80.3% (inactive). Also, the percent response of DMSO control in [3] was 93.9% (inactive). Further, in test [5], the GFP response, % of DMSO was 88.9% (inactive). Also, the double positive events in test [6] turned out to be 64.8%. Further, the vesicle binding response in test [6] is 178% (inactive). For the same compound, the inhibition is 13.2% (inactive) in [7], 43.9% (inactive) in test [11] and 13% (inactive) in [15]. The superoxide response (% of plate) in test [8] is 90.8% (inactive). Moreover, in test [9], the aptamer binding inhibition is 2% (inactive). In addition, the response is 0.79% (inactive) in test [10] and -6.57% (inactive) in test [12]. Besides, the binding (% of control) in test [13] is 99% (inactive). In test [14], the efflux inhibition (fraction of control) was 0.3 (inactive). For the same compound, the differentiation response in test [16] is 0% (inactive).
